molecular target: GNLY; assay: pooled miR-30 sensor sort-seq; sequence = guide strand; details: shRNA
Also: reference of the scale not given here.

In order of falling sensor-assay potency score (higher = more potent):
1. TTCAGTTTTTGGACTATCGTCA  0.462
2. TTTGGTCAACAGGTCACCCTGG  0.282
3. ATTGGAAACACTTCTCTGGGTG  0.184
4. TTGGAAACACTTCTCTGGGTGG  -0.134
5. TTGGTCAACAGGTCACCCTGGG  -0.135
6. ACTATCGTCAGACAGGTCCTGT  -0.334
7. TTTCTCCTCATCACGCAGGTGG  -0.588
8. TATACACAACCTGAGGTCCTCA  -0.844
9. TTGGACTATCGTCAGACAGGTC  -0.895
10. TTTTGGACTATCGTCAGACAGG  -1.31
11. TTGCCAGGTCGTAGTACTCAGG  -1.35
12. TTTTGGTCAACAGGTCACCCTG  -1.53

molecular target: GOLGA1; assay: as above; details: shRNA

In order of rising sensor-assay potency score (higher = more potent):
1. TTAAGTCTGATGACATCTGATT  -1.11
2. TTATCTTCTGCAAGTTTCGGAC  -0.221
3. TGATCTTACTTTCTGCACCTGT  -0.0709
4. TTCTAATGCAATTTCAAGCTTC  0.23
5. TTGAGTTTCAGCAGTGACCTTT  0.403
6. TTTATCTTCTGCAAGTTTCGGA  0.43
7. TTTACTTAGTTCCTGCTGCTGG  0.484
8. TATCACATGATCTCTCTGCTCT  0.568
9. TATTTTACTTAGTTCCTGCTGC  0.934
